Here are results for 13 compounds from PubChem BioAssay (NCATS).

Values joined by “and” are separate entries in the source; they are usually repeats but may differ in a detail not shown here. Identical values can stand only once. Unmarked numbers belong to inactive results. Results filed as inconclusive are left out. Active and inactive are the calls of the source. Unless noted, calls come from the whole dose curve; as a rule, active = well fitted curve in the direction sought with a large enough effect; inconclusive = small, poorly fitted or top-dose-only effect, or another doubt; inactive = no such curve, though single readings can be large; an effect the other way counts as inactive or inconclusive.

A short description of assay [1]: NFAT Signaling Pathway (AID 444; active = well fitted curve in either direction with a large enough effect, not every such curve was filed as active;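 note: carbachol stimulus at about its EC50 of 1 µM final; % is set by controls: 0 for no effect and ±100 for the full control effect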). Particulars: Jurkat NFAT-bla M1, carbachol, beta-lactamase ratio, 5 h; at 17.2 µM (top of the series) unless noted. In short, it runs like this: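 Jurkat cells with NFAT-driven β-lactamase reporter and co-expressed M1 receptor, stimulated with carbachol (final 1 uM, ~EC50), compound titration, 5 h at 37 °C. CCF4 loaded 1 h at RT; 460/530 nm ratio gave %activity and AC50.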

Assay [2] is described as follows: Stat Signaling Pathway (AID 446; active = well fitted curve in either direction with a large enough effect, not every such curve was filed as active;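 note: ME-180 cervical cancer cells given 40 pM IL-6 alongside compound; SIE-controlled beta-lactamase reporter measured as 460/530 nm FRET emission ratio; % is set by controls: 0 for no effect and ±100 for the full control effect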). To be noted: ME-180 (cervical carcinoma) SIE beta-lactamase reporter, IL-6 stimulated, 5 h; at 17.2 µM (top of the series) unless noted. The gist of the method:
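Compound effects on IL-6-induced STAT reporter activity were measured in ME-180 cells. After overnight culture, cells were co-treated with 40 pM IL-6 for 5 hrs before beta-lactamase substrate loading at room temperature.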

Assay [3] has as its target Glucocorticoid receptor (Homo sapiens) (UniProt P04150). In words: GR-GFP Redistribution (AID 450;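 active = compounds whose dose series gives a full or clear partial fitted curve of increased nuclear translocation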; note: potency is the fitted concentration of half-maximal effect).
Assay [4] can be described thus: Cell Viability - BJ (AID 421; calls by dose curve;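 note: potency is the fitted concentration of half-maximal effect; cells exposed to compound for 40 hours at 37 °C before readout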). To be noted: BJ fibroblast viability, qHTS. The gist of the method:
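Luminescent ATP signal (CellTiter-Glo, 20 min at room temperature) served as the read-out of viable BJ cells after 40 hours of compound treatment. Responses were scaled between DMSO and 100 uM tamoxifen, and AC50 values were obtained by Hill modeling.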

Assay [5] is described as follows: Cell Viability - MRC5 (AID 434; calls by dose curve;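 note: potency is the fitted concentration of half-maximal effect; cells exposed to compound for 40 hours at 37 °C; potency reflects cytotoxicity seen as loss of intracellular ATP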). Particulars: MRC5 lung fibroblast viability, qHTS. The gist of the method:
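ATP luminescence read-out (CellTiter-Glo, 20 min RT) after 40 hr, 37 °C compound exposure of 1500 MRC5 cells/well. Data normalized to DMSO (basal) and 100 uM tamoxifen (100% inhibition); AC50 from standard Hill equation.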
A general note: Quantitative high-throughput screening tests each substance at several concentrations.

The nature of assay [6]: Cell Viability - SK-N-SH (AID 435; calls by dose curve;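 note: potency is the fitted concentration of half-maximal effect; compound exposure lasted 40 h at 37 °C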). To be noted: SK-N-SH neuroblastoma cell viability qHTS. The gist of the method:
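Cells seeded at 1500 per well and incubated 5 hr at 37 °C. Compound added, then 40 hr at 37 °C. CellTiter-Glo added, 20 min at room temperature, luminescence read.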

Assay [7] in a line: Cell Viability - N2a (AID 540).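 For activity change, negative = cytotoxicity: plate controls were DMSO alone for no effect and tamoxifen control for full effect.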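 Note: cells exposed to compound for 40 h at 37 °C; nearly all actives have a fitted effect of over 45% in size.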 Note: potency is the fitted concentration of half-maximal effect. Particulars: N2a mouse neuroblastoma cell viability; activity change, negative = cytotoxicity: at 92.2 µM (top of the series). In short, it runs like this: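 Cytotoxicity was scored as loss of cellular ATP in N2a cells, a mouse neuroblastoma line. Compounds are applied in a qHTS concentration series for 40 hr at 37 °C.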
The nature of assay [8]: Cell Viability - NIH 3T3 (AID 541).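 For activity change, negative = cytotoxicity: plate controls were DMSO alone for no effect and tamoxifen positive control for full effect.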 Note: nearly all actives have a fitted effect of over 25% in size. Note: potency is the fitted concentration of half-maximal effect. Particulars: NIH 3T3 cell viability, qHTS; activity change, negative = cytotoxicity: at 92.2 µM (top of the series). In short, it runs like this: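 Cells seeded at 1000/well, rested 5 hr at 37 °C, then dosed and incubated 40 hr at 37 °C. CellTiter-Glo added, 20 min room temperature, luminescence read. AC50 by Hill fit.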
A short description of assay [9]: Cellular Toxicity (caspase-3) HepG2 (AID 654).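 For caspase-3 activation: cells exposed to compound for 16 hours before reading; 0% = DMSO alone and 100% = caspase signal from 100 µM tamoxifen.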 Note: potency is the fitted concentration of half-maximal effect. In short, it runs like this:
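Caspase 3/7 activation in HepG2 is measured as rising luminescence after a 16 hr treatment at 37 °C. Values are scaled between DMSO basal and 100 uM tamoxifen, and AC50 is fitted with the Hill equation.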

A short description of assay [10]: Cellular Toxicity (caspase-3) Jurkat (AID 655).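 Note: cells exposed to compound for 16 h at 37 °C before reading.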 Note: potency is the fitted concentration of half-maximal effect. To be noted: Jurkat caspase-3 activation, luminescence; caspase-3 activation: at 92.2 µM (top of the series), DMSO = 0%, tamoxifen = 100%. In short, it runs like this:
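Caspase 3/7 activation is scored as increased luminescence in Jurkat cells cultured with compound for 16 hours in complete medium. AC50 values come from Hill fits of qHTS concentration-response data normalized to DMSO and 100 uM tamoxifen controls.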

The nature of assay [11]: Cellular Toxicity (caspase-3) HUV-EC-C (AID 656). The gist of the method: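 Read-out: luminescence proportional to caspase 3/7 activity, measured 20 min after adding Caspase-Glo 3/7 reagent. Cells (HUV-EC-C) had received compound for 16 hr at 37°C. Increases relative to DMSO and 100 uM tamoxifen gave concentration-response AC50 values.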
The nature of assay [12]: Cellular Toxicity (caspase-3) SHSY5Y (AID 657). The gist of the method: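 Cells plated and incubated 5 h at 37 °C, dosed over a concentration range, incubated 16 h, then given Caspase-Glo 3/7 reagent for 1 h at room temperature before luminescence reading. Staurosporine (10 uM) defined full stimulation.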
Assay [13] can be described thus: Cellular Toxicity (caspase-3) Mesangial (AID 660).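 Note: cells exposed to compound for 16 h before the caspase read.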 To be noted: mesangial cells, normalized: DMSO 0%, 100 µM tamoxifen 100%; at 91.7 µM (top of the series). The gist of the method: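 Seed cells derived from normal human renal glomeruli, incubate 5 h, add compounds across concentrations and incubate 16 h at 37 °C. Caspase 3/7 activation is then quantified by luciferase light, with AC50 derived by Hill modeling.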

The nature of assay [14]: Cellular Toxicity (caspase-3) H-4-II-E (AID 663).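 Note: cells exposed to compound for 16 hr before readout.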 To be noted: H-4-II-E rat hepatoma; Potency: caspase-3 activation; caspase-3 activation: at 92.2 µM (top of the series), scaled: DMSO 0%, 100 µM tamoxifen 100%. The gist of the method:
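H-4-II-E rat hepatoma, 1500 cells/well, 5 hr settle at 37 °C; compound 16 hr, 37 °C, complete medium; Caspase-Glo 3/7, 20 min RT; luminescence. DMSO = 0%, 100 uM tamoxifen = 100%; Hill-equation AC50.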

Assay [15] can be described thus: Cellular Toxicity (caspase-3) N2a (AID 665).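 Note: compound exposure lasted 16 h at 37 °C before readout.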 Particulars: Potency: caspase-3 activation. The gist of the method: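 Caspase-3/7 activation, measured as increased luminescence from aminoluciferin release, is quantified in mouse N2a cells exposed to compounds for 16 h. Values are normalized to DMSO and 10 uM staurosporine, with AC50 derived by Hill modelling.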
The nature of assay [16]: Cellular Toxicity (caspase-3) Renal Proximal Tubule (AID 667).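 Note: cells exposed to compound for 16 hours at 37 °C before detection; 0% = DMSO basal and 100% = 10 µM staurosporine.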 The gist of the method: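 In qHTS format, rat primary proximal tubule cells seeded at 1000 per well are exposed to compounds for 16 hours at 37 °C. An increase in Caspase-Glo 3/7 luminescence indicates caspase activation.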
Assay [17] can be described thus: Cell Viability - LYMP2-003 (AID 965).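 For activity change, negative = cytotoxicity: 0% = DMSO only and full effect = 92 µM tetraoctylammonium bromide.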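 Note: cells exposed to compounds for 24 h before reading; nearly all actives have a fitted effect of over 50% in size.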 Note: potency is the fitted concentration of half-maximal effect. The gist of the method: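 Acute cytotoxicity is scored as a concentration-dependent drop in intracellular ATP, measured by luciferase luminescence in human lymphoblastoid cells treated for 24 hours at 37 C. AC50 values derive from Hill-equation modelling.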
In assay [18] the target is Peroxisome proliferator-activated receptor alpha (Homo sapiens) (UniProt Q07869). Kind of assay: qHTS assay for small molecule agonists of the peroxisome proliferator-activated receptor alpha (PPARalpha) signaling pathway (AID 651778). Note: % of control where 0% means no effect. To be noted: PathHunter PPARalpha complementation, chemiluminescence, 6 h; max response: stronger effect = higher value. The gist of the method:
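Enzyme-fragment complementation assay in which ligand-bound PPARalpha translocates and forms an active enzyme that generates chemiluminescence. Cells were plated overnight, exposed to compound for 6 hr at 37 C, and then given detection reagent for 60 min at room temperature.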

Assay [19] can be described thus: Cell Viability - Renal Proximal Tubule (AID 545). Note: nearly all actives have a fitted effect of over 40% in size. Note: potency is the fitted concentration of half-maximal effect. To be noted: renal proximal tubule cells viability, primary cells of rat origin; activity change, negative = cytotoxicity: at 91.7 µM (top of the series). In short, it runs like this: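 Cytotoxicity is scored as a concentration-dependent drop in cellular ATP in primary rat renal proximal tubule cells exposed for 40 hr. AC50 derives from Hill modelling.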

Assay [20] concerns the target Mitogen-activated protein kinase 10 (Mus musculus) (UniProt Q61831). Kind of assay: JNK3 AlphaScreen Assay (AID 530; active = well fitted curve in either direction with a large enough effect, not every such curve was filed as active;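 note: kinase came from lysate of stimulated human HepG2 cells; signal reports phosphorylation of biotinylated GST-cJun 1-79 at Ser73 with 10 µM ATP; % is set by controls: 0 for no effect and ±100 for the full control effect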). In short, it runs like this: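 Activity was read by AlphaScreen after JNK3-containing HepG2 lysate (cytokine pre-activated) phosphorylated biotinylated GST-cJun with 10 uM ATP at room temperature. Phospho-Ser73 cJun antibody with Protein-A acceptor beads provided detection.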

Peroxisome proliferator-activated receptor alpha (Homo sapiens), sequence (Q07869 whole entry, looked up, the tested form may be a part): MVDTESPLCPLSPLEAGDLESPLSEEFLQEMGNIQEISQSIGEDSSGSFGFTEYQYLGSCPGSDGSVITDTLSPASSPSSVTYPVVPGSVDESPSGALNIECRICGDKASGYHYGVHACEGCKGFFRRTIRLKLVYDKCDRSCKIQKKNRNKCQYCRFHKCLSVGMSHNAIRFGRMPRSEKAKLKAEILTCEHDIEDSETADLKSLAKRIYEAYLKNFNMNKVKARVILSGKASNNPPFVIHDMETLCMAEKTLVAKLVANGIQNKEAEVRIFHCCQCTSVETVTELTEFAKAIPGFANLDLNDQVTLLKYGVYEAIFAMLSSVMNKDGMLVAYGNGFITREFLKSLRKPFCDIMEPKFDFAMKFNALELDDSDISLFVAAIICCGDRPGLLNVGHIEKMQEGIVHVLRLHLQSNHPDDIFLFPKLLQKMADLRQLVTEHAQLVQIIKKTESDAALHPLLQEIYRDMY
Glucocorticoid receptor (Homo sapiens), sequence (P04150 whole entry, looked up): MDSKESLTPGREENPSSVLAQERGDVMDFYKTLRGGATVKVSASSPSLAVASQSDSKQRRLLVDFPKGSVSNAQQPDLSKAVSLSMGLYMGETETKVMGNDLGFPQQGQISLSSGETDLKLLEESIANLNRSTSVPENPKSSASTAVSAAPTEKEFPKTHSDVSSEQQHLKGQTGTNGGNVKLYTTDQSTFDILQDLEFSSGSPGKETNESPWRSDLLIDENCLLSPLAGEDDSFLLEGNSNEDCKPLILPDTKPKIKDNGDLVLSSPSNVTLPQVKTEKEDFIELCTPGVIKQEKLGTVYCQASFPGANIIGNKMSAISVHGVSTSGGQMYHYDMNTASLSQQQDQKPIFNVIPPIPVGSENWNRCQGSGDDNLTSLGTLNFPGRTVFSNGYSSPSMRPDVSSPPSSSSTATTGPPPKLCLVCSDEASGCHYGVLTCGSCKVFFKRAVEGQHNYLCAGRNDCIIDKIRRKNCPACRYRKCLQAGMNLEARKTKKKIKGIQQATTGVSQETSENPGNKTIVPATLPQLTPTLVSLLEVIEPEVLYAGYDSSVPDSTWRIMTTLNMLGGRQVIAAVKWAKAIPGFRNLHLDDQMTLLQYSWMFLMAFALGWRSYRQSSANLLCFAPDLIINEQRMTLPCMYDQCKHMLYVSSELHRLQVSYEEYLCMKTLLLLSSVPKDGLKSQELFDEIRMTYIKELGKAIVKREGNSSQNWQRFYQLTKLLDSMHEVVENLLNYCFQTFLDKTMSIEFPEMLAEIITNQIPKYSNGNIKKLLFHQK

As for `CCSC1=C(C#N)C(c2cccs2)C(C(=O)OC)=C(C)N1` (centres undefined), the activity change, negative = inhibition in assay [1] is 2.23%. Besides, the activity, negative = inhibition in assay [2] is -15.6%. The Potency in assay [3] was above 20.6 µM.

Take `Cc1ccc(-n2ncc3c(NCc4cccnc4)ncnc32)c(C)c1`: in assay [1], the activity change, negative = inhibition was -27.9%. Moreover, in assay [2], the activity, negative = inhibition was -18.9%. For the same compound, in assay [3], the Potency was above 20.6 µM.

In the case of `CO[C@H]1/C=C/O[C@@]2(C)Oc3c(C)c(O)c4c(O)c(c5c(c4c3C2=O)NC2(CCN(CC(C)C)CC2)N=5)=NC(=O)/C(C)=C\C=C\[C@H](C)[C@H](O)[C@@H](C)[C@@H](O)[C@@H](C)[C@H](OC(C)=O)[C@@H]1C`, the Potency in [4] was above 92 µM; in assay [5], above 92 µM; in assay [6] it was above 92 µM; in assay [8], 20 µM (active). The Potency entry in assay [7], in assay [9], in assay [10], in assay [11], in assay [12] and in [15] was “inactive” each time. The Potency entry in assay [17] is “inactive”. In addition, the caspase-3 activation in assay [13] is 0.833%; in [14], 2.28%. Further, the outcome in assay [16] was inactive. The max response in [18] was -2.63%.

As to `O=C=Nc1ccc(Cc2ccc(N=C=O)cc2)cc1`, the Potency in assay [4], in assay [5] and in assay [6] was above 92 µM in each case. Besides, the Potency result in assay [7], in assay [8], in assay [19], in [9], in assay [10] and in [11] was “inactive” in each case. Further, the Potency result in assay [12], in [15] and in [17] was “inactive” in each case. Also, the caspase-3 activation is -0.349% in [13] and 1.23% in [14]. In addition, the result in [16] was inactive. Also, the max response in [18] is -0.535% and -0.74%.

Take `CC(=NC1CCCC1)c1c(C)[nH]n(-c2nc3ccccc3s2)c1=O`: the activity change, negative = inhibition in assay [1] was -20.1%. Besides, the activity, negative = inhibition in assay [2] is -8.78%. The Potency in assay [3] was above 20.6 µM.

Consider `CCOC(=O)CSc1nc(N)c2c3c(sc2n1)CCCC3`, for which, in assay [1], the activity change, negative = inhibition was -14.4%. Further, in assay [2], the activity, negative = inhibition is -14.2%. In assay [3], the Potency is above 20.6 µM.

Turning to `[N-]=[N+]=CC(=O)c1ccnc(C(=O)C=[N+]=[N-])c1`, the activity change, negative = inhibition in assay [1] is -17.4%. Further, in assay [2], the activity, negative = inhibition was -1.87%. For the same compound, in assay [3], the Potency was above 20.6 µM.

For the compound `CCOC(=O)c1[nH]c2ccc(OC)cc2c1NC(=O)CN1CCN(c2ccccn2)CC1`, the activity change, negative = inhibition in assay [1] was -9.84%. Besides, the activity, negative = inhibition in assay [2] is -2.44%. Also, in assay [3], the Potency was above 20.6 µM.

Turning to `O=C1OC2(c3cc(Br)c(O)c(Br)c3Oc3c2cc(Br)c(O)c3Br)c2c(Cl)c(Cl)c(Cl)c(Cl)c21`, the Potency is above 92 µM in assay [4]; above 92 µM in assay [5]; above 92 µM in [6]; 3.98 µM (active) in [7]; 25.1 µM (active) in assay [8]. Further, the Potency result in [19], in [9], in [10], in [11], in [12] and in assay [15] was “inactive” in each case. Further, the Potency entry in assay [17] was “inactive”. The caspase-3 activation in [13] was -1.97%; in assay [14], -0.639%. The call in assay [16] was inactive. In assay [18], the max response is 0.0759%.

As for `CC/C(=C(\c1ccccc1)c1ccc(OCCN(C)C)cc1)c1ccc(O)cc1`, the Potency in [4] is 45.1 µM (active); in assay [5], 43.3 µM (active); in [6] it was 34.3 µM (active); in assay [7], 31.6 µM (active); in [9], 50.1 µM (active); in assay [10], 31.6 µM (active). In addition, the Potency entry in assay [20], in assay [12] and in assay [15] was “inactive” in each case. Moreover, the figures for the activity change, negative = cytotoxicity in [8] and in assay [19] were -141% (active) and -109% (active), respectively. In addition, the caspase-3 activation in [13] is -2.42%; in [14], 124% (active). In assay [16], the compound was called inactive. The max response in [18] was -3.76%.

Regarding `CCOc1ccc(CC2CC(=O)NC2=O)cc1` (centres undefined), the activity change, negative = inhibition in [1] was -5.51%. Moreover, the activity, negative = inhibition in assay [2] was -1.04%. The Potency in assay [3] was above 20.6 µM.

As for `C/C=C1\C(=O)C[C@H]2[C@@H]3CCC4=CC(=O)CC[C@]4(C)[C@H]3CC[C@]12C`, the Potency in [4] and in [5] was above 92 µM each time. For the same compound, the Potency entry in [20], in assay [9], in [10], in [11], in [12] and in assay [15] was “inactive” in each case. For the same compound, the Potency entry in assay [17] was “inactive”. The activity change, negative = cytotoxicity in [7] was -114% (active); in [8], -149% (active). The caspase-3 activation is 1.02% in [13] and 22.9% in assay [14]. In addition, the outcome in assay [16] was inactive. Also, the max response in [18] was -3.35%.

With `O=C1OC(O)C(C(Cl)Cl)=C1Cl` (centres undefined), the Potency in assay [4] is 41.2 µM (active); in [6] it was 30.2 µM (active); in assay [19], 31.6 µM (active); in assay [17], 15.8 µM (active). For the same compound, the Potency result in assay [20], in assay [9] and in assay [11] was “inactive” each time. In addition, the activity change, negative = cytotoxicity in assay [7] was -101% (active). Further, the caspase-3 activation in assay [14] is 24.6%. Also, in assay [16], the compound was called inactive. Also, in assay [18], the max response was -7.18%.
